This note sets out measurements from PubChem BioAssay AID449762 (Southern Research Specialized Biocontainment Screening …, 2010).

About 1,900 (0.58%) of roughly 330,000 compounds were called active. About 4% were inconclusive and are not listed. These entries were drawn from the full list. Results with a measured potency or affinity are listed apart. Values without a mark were called inactive. Cut-off read from the data, not from the text of the source: inconclusive = inhibition above about 70% without an active follow-up result; inactive = below that.

This assay can be described thus: M. tuberculosis growth inhibition, HTS (AID 449762).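 Note: bacterial growth assessed after seven days of incubation.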 The following applies: M. tuberculosis H37Rv growth inhibition, 7H9 media; at 25 µM; stronger effect = higher value.
Turning to `Cc1cccc(NC(=O)CCc2ccc(C)o2)c1`, the inhibition is -15.4%.
Then `Cc1ccc(NC(=O)CCc2ccc(C)o2)cc1`, with 23.4%; and `CCOc1ccc(N(CC(=O)NC2CCCC2)C(=O)CCCC(=O)Nc2ccccn2)cc1`, with -1.21%; and `CCc1cc(C(=O)NCC2CCCO2)sc1C` (stereo not given), with -1.92%.
Regarding `CCCNC(=O)c1cc2c3ccccc3n(C)c2s1`, the inhibition is -14.8%.
Then `CCc1cc(C(=O)NNC(=O)CCN2CCN(c3ccccc3)CC2)sc1C`, with -4.59%.
Next, `CC(=O)NNC(=O)c1cc2c3ccccc3n(C)c2s1`: -4.02%; `C/C(=N/NS(=O)(=O)c1ccc(Br)cc1)c1c[nH]c2ccccc12`: 2.63%; `CCOc1ccc(CN2CCNC(=O)C2CC(=O)N(C)CC2CCOCC2)cc1` (stereo not given): 5.35%.
Take `COc1cc(C(=O)NCC(=O)Nc2c(C)cccc2C)ccc1OCc1ccccc1`: the inhibition was -1.77%.
Next, `COc1ccc(C(=O)N2CCC(n3nccc3NC(=O)C3CC3)CC2)cc1F`: 0.61%; `COc1cc(/C=C2/C(=N)N3N=C(CC(=O)N4CCOCC4)SC3=NC2=O)ccc1OCc1ccccc1F`: 0.04%.
Next, `Cc1ccc(S(=O)(=O)N(C)c2ccc(C(=O)N3CCC(C(N)=O)CC3)cc2)cc1`: -5.27%; `CCOC(=O)N1CCN(C(=S)NC(=O)c2cccc(OC)c2)CC1`: -0.27%.
For `O=C(O)CCCN1C(=O)c2cccc3cccc(c23)C1=O`, the inhibition was -5.41%.
Take `CN(C)CCCN1C(=O)c2cccc3cccc(c23)C1=O`: the inhibition is -1.82%.
Next, `O=C1CCCC/C1=C/Nc1ccc2c(c1)OCO2`: 59.1%; `O=C1/C(=C/Nc2cccc([N+](=O)[O-])c2)CCc2ccccc21`: 2.58%; `Cc1cccc(C(=O)NCCc2csc(C)n2)c1`: -0.44%.
Turning to `CCCCC(CC)C(=O)N1CCN(C(=O)c2ccco2)CC1` (stereo not given), the inhibition is -4.92%.
Then `CCc1nc(Nc2ccccc2OC)c2oc3ccccc3c2n1`, with 2.96%.
Consider `COc1ccc(C(=O)NCc2nnc(SCC(=O)c3ccc(F)cc3)n2C)cc1OC`, for which the inhibition was -0.94%.
Next, `CN(CC(=O)NCCc1ccc(F)cc1)Cc1ccccc1`: -0.22%; `CNC1=C(N(C(C)=O)c2ccc(Br)cc2)C(=O)c2ccccc2C1=O`: -2.3%.
Next, `CC(=O)N(C1=C(N)C(=O)c2ccccc2C1=O)c1ccccc1`: -1.88%; `CC(CCc1ccccc1)NC(=O)CN(C)Cc1ccc(F)cc1` (stereo not given): 0.05%; `CC1CCCCC12NC(=O)N(CC(=O)OCc1ccc(Br)cc1)C2=O` (stereo not given): 5.76%.
Next, `CN(C)S(=O)(=O)c1ccc(C(=O)NNC(=O)C2COc3ccccc3O2)cc1` (stereo not given): 2.93%; `O=C(O)c1cc(N/N=C/c2ccc(OCc3ccccc3)cc2)ccc1Cl`: -0.4%; `CN(C(=O)CO/N=C/c1ccc(Cl)cc1)c1ccccc1`: -0.18%.
For `COc1ccc(C=NOCC(=O)OCC(=O)Nc2ccc(OC)cc2)cc1`, the inhibition was 4.42%.
With `CC(C)Oc1ccc(/C(O)=C2/C(=O)C(=O)N(CCN(C)C)C2c2cccs2)cc1` (stereo not given), the inhibition is 4.08%.
Then `CCCOc1ncnc2c1[nH]c1ccc(C)cc12`, with 6.51%.
Then `O=C(NCc1ccccc1)C(=O)Nc1nc(C23CC4CC(CC(C4)C2)C3)cs1`, with 1.12%; and `O=C(NCc1ccccn1)C(=O)Nc1nc(-c2ccccc2)cs1`, with 55.8%; and `COc1ccc(C)cc1NC(=O)C(NC(=O)c1cc(OC)c(OC)c(OC)c1)C(C)C` (stereo not given), with 0.19%.
Next, `S=C(NC1CCCCCC1)NC1CCCC1`: 1.4%; `COc1cc(OC)c(C(=O)NNC(=S)NC2CCCCC2)cc1OC`: -2.47%.
Regarding `CCOc1ccccc1C(=O)Nc1nccs1`, the inhibition is -0.35%.
Consider `CCOc1cccc2cc(C(=O)Nc3cc(C)on3)c(=O)oc12`, for which the inhibition is 3.23%.
Regarding `CCN(CC)c1ccc(NS(=O)(=O)c2cn(C)c(=O)n(C)c2=O)c(C)c1`, the inhibition was -6.59%.
Then `Cc1cc(C(=O)NNc2c(Cl)cccc2Cl)n(C(C)(C)C)n1`, with -6.53%.
With `COc1cccc(NC(=O)C2CCN(C(=O)[C@@H]3Cc4ccccc4CN3C(=O)OC(C)(C)C)CC2)c1`, the inhibition was 2.76%.
Then `COc1cccc(/C=N/n2c(COc3ccccc3)n[nH]c2=S)c1`, with 0.11%; and `Cc1cccc(/C=N/n2c(COc3ccccc3)n[nH]c2=S)c1`, with 9.89%; and `Cc1ccsc1/C=N/NC(=O)Cc1ccc([N+](=O)[O-])cc1`, with 0.13%.
In the case of `COC(=O)C1=C(c2ccc(F)cc2OCc2ccccc2)C[C@@H]2CC[C@H]1N2C(=O)NCc1ccc(C)cc1`, the inhibition is 11.4%.
For the compound `Cc1nnc(SCC(=O)NC2CCCCC2)[nH]c1=O`, the inhibition is -4.1%.
Turning to `Cc1cc(=O)[nH]c(SCC(=O)NC2CCCCCC2)n1`, the inhibition is 1.87%.
Next, `COc1cc(C(=O)NNC(=O)c2cc(C)[nH]n2)cc(OC)c1OC`: -0.74%.
Next, `COc1ccc(NC(=O)CN(C)C(=O)COc2ccccc2Cc2ccccc2)cc1`: 10.9%; `COC(=O)CCCC1=CC2=CC(=O)C(C)(OC(=O)c3cccs3)C(=O)C2=CN1Cc1ccccc1` (stereo not given): -3.58%; `Cc1[nH]c2ccccc2c1C(=O)C(=O)N1CCN(c2cccc(Cl)c2)CC1`: 13.6%.
Take `CC1(C)Cc2nc3sc4c(SCC(=O)O)ncnc4c3cc2CO1`: the inhibition is 0.43%.
Next, `CCSc1ncnc2c1sc1nc3c(cc12)COC(C)(C)C3`: 3.08%; `Cc1ccc(C)c(NC(=O)CN(C)C(=O)c2cccc(S(=O)(=O)N3CCN(Cc4ccccc4)CC3)c2)c1`: 4.09%.
Then `OCCCn1c(CCNc2nc(-c3ccc(Cl)cc3)cs2)nc2cc(C(F)(F)F)ccc21`, with 29.6%; and `CN1CCN(/N=C/c2cccc(Cl)c2Cl)CC1`, with 4.06%.
Then `CN1CCN(/N=C/c2ccc(-c3ccccc3)cc2)CC1`, with 4.56%; and `COC(=O)c1ccc(CS(=O)(=O)c2ccc(C)cc2)o1`, with 2.36%.
